Only some compounds are listed: those with a hit (about 2.8% of all), similar ones and a draw of the others.
TRPM1 prom inh = MITF TRPM1 promoter inhibition in SK-MEL-5 cells. SK-MEL-5 TRPM1 promoter luciferase, 24 h. 330,000 compounds, 0.83% hits. inhibition, % at 12.5 µM;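 active = mean inhibition across replicates of 60% or more, whatever share of single replicates reaches that level; inconclusive = some that reach 60%, reason not given; inactive = mean inhibition across replicates below 60%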
Peg3 promoter = inhibitors of Peg3 promoter | 360,000 compounds, 1.7% hits | AID 588405 | inhibition, % at 20 µM | HeLa PEG-Prom luciferase reporter, luminescence, overnight;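 active = inhibition of at least 50% at 20 µM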
KKLEB cytotox = reduces viability of KKLEB cystic fibrosis airway cells | 360,000 compounds, 0.36% hits | AID 602141 | KKLEB CF airway cells viability, ATPlite luminescence, overnight; hits give low values; cells stimulated with P. aeruginosa culture filtrate | activity change (cytotoxicity), % at 5 µM;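 active = corrected activity change at or below -50% at 5 µM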
HIF-2a inh = HIF-2a inhibition; 786-0 RCC cells HIF-2a reporter, luciferase luminescence, overnight; inhibition, % at 18.8 µM; 360,000 compounds, 0.72% hits; AID 624352;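 active = inhibition of the luminescence signal of 40% or more relative to plate controls, in a single-dose primary screen at 18.75 µM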
Shn3 inh set2 = reduces Shn3 3'UTR luciferase signal in osteoblasts; inhibition, % at 12.5 µM; AID 588674; 360,000 compounds, 0.52% hits; Clone20 osteoblast Shn3 3'UTR firefly luciferase, 24 h;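 active = mean inhibition of at least 75% with every replicate also reaching 75%; inconclusive = mean inhibition at least 75% but some replicate below; inactive = mean inhibition below 75%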;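 note: 0% = median of neutral control wells and 100% = pilot-screen positive control compound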
CF NFkB block = cystic fibrosis NF-kB activation inhibition; KKLEB NF-kB-GFP reporter, PAF-induced, GFP fluorescence overnight; inhibition, % at 5 µM; 360,000 compounds, 0.86% hits;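 active = at least 50% inhibition at 5 µM, scaled per plate between neutral and stimulator controls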;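 note: PAF is a Pseudomonas aeruginosa culture filtrate used as stimulus; plate controls were PAF-stimulated DMSO wells for no effect and unstimulated DMSO wells for full effect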
* marks the source's active call; other numbers are inactive results; u = inconclusive; x = no result given.

SMILES | TRPM1 prom inh | Peg3 promoter | KKLEB cytotox | HIF-2a inh | Shn3 inh set2 | CF NFkB block
NC(=S)NN=Cc1nccc2c(C(F)(F)F)cccc12 | x | 19.0 | -38.4 | -144.8 | 81.3 | 69.9*
COC(=O)C1=C(C)N(Cc2ccccc2)C(=NCc2ccccc2)N[C@H]1c1cccc(F)c1 | 51.3 | 101.0* | -14.7 | 6.5 | -0.3 | 28.6
CCC(C)(C)NC(=O)C(c1ccc(F)cc1)N(Cc1cccc(OC)c1)C(=O)c1cnccn1 (configuration not stated) | 2.4 | 58.2* | 18.4 | -4.7 | -6.2 | 1.4
NC(=O)CC(NC(=O)Cc1ccc(Br)cc1)c1ccc(NC2CCCCCCC2)c([N+](=O)[O-])c1 (configuration not stated) | -6.4 | 22.9 | -15.5 | 3.3 | -3.7 | -22.1
Cc1cc(C)c2c(c1)/C(=N/Nc1ccc(S(N)(=O)=O)cc1[N+](=O)[O-])CCC2 | -10.4 | 61.2* | -18.9 | 8.1 | 36.1 | 21.7
Cc1cccc(CCNC(=O)C2CCCN(c3ncnc4c3nc3n4CCCCC3)C2)c1 (configuration not stated) | -10.1 | 9.7 | -1.9 | 9.7 | -9.1 | 9.0
Cc1ccc(S(=O)(=O)/N=C2\C=C(NS(=O)(=O)c3ccccc3)C(=O)c3ccccc32)c(C)c1 | 25.6 | -14.8 | -5.6 | -4.5 | 2.8 | 78.2*
Cc1cc(Cl)n2c(nc3ccccc32)c1C#N | 81.3* | 103.4* | -31.2 | -24.1 | 80.4 | 64.5*
O=C(COc1ccccc1[N+](=O)[O-])NCCC1=CCCCC1 | 5.3 | -12.0 | -3.4 | -48.5 | -8.1 | -5.9
CC(C)Oc1ccc(C(=O)Nc2nnc(SCC(=O)N3CCOCC3)s2)cc1 | 51.4 | 37.5 | -73.6* | 47.9* | 34.5 | 12.1
CC1CCc2cc(F)ccc2N1C(=O)CSc1nnc2c(n1)[nH]c1ccccc12 (configuration not stated) | -5.2 | 64.6* | 10.2 | 16.9 | 27.3 | -12.8
COc1cccc(/C=N/Nc2ncnc3c2ncn3Cc2ccccc2)c1O | 58.6 | 24.8 | 13.0 | -38.9 | 90.2* | 8.0
COC1=C(c2ccccc2)C(=O)c2ccccc2C1=O | 75.1* | 9.9 | 23.2 | 4.3 | -32.8 | -41.9
CCCC#Cc1ccc2c(c1)O[C@@H](CN(C)Cc1ccc3c(c1)OCO3)[C@H](C)CN([C@@H](C)CO)S2(=O)=O | x | 62.5* | -21.9 | 15.2 | 20.4 | 32.4
Cc1ccc(/C=N/NC(=O)c2nnn(-c3nonc3N)c2C(C)C)o1 | 3.2 | 4.0 | 3.0 | -17.4 | -7.7 | 33.9
CCNC(=O)C1(C)CCN(Cc2ccccc2C#N)C1 (configuration not stated) | x | 9.8 | -14.6 | 1.0 | 7.4 | 13.3
Cc1cccn2c(=O)c3cc(C(=O)NCc4ccco4)c(=N)n(CCc4ccccc4)c3nc12 | -15.9 | 13.3 | -11.4 | 10.9 | -15.7 | -70.9
CCN(CC)C(=O)CSc1n[nH]c(=O)n1CCc1ccccc1 | 2.1 | 15.3 | -2.0 | 13.2 | 0.7 | 5.1
Cc1ccc(NC(=O)c2cc(C)n(-c3cccc(C)c3)c2C)cc1 | -21.2 | -243.3 | -15.7 | -204.9 | -3.8 | -5.0
Cn1c(N)c(C(=O)CSc2nn(-c3ccccc3)c(=S)s2)c(=O)n(C)c1=O | 8.1 | -50.8 | -7.4 | -13.1 | 27.0 | 30.6
Oc1cc2c(cc1O)[C@@H](c1ccccc1)CNCC2 | 4.4 | -13.7 | -24.5 | -3.3 | -6.3 | 31.0
CC(C)c1ccc(-n2c(-c3ccccc3)c[n+]3c2CCc2ccccc2-3)cc1 | 88.4* | 67.5* | -53.8* | 14.7 | 81.5 | 51.1*
COc1ccc(C2CC(c3cccs3)=NN2C(=O)c2ccccc2)cc1OC (configuration not stated) | -7.9 | 8.1 | 5.3 | 9.8 | 4.2 | 2.3
O=C(Nc1ccc(Cl)cc1)c1cccc(NC2=NC3CS(=O)(=O)CC3S2)c1 (configuration not stated) | x | -1.6 | -10.0 | -11.2 | -4.5 | 20.0
O=C(c1ccc(S(=O)(=O)Nc2ccccc2F)cc1)N1CCN(c2ccccn2)CC1 | -3.2 | 4.1 | -7.3 | 2.9 | 21.4 | 12.2
SMILES | TRPM1 prom inh | Peg3 promoter | KKLEB cytotox | HIF-2a inh | Shn3 inh set2 | CF NFkB block
CC(Nc1ncnc2sccc12)c1ccccc1 (configuration not stated) | 22.6 | 14.2 | 2.1 | 15.0 | 86.6* | -4.1
CN(C)CCCNC(=O)CC1C[C@H](C(=O)N2CCCCC2)[C@@]2(CCc3ccccc3)c3[nH]c4ccccc4c3CCN2C1=O (some centres not stated) | 59.9 | 92.7* | 3.5 | -13.1 | -14.4 | 10.0
COc1cc(NC(=O)c2ccc(F)cc2)c(OC)cc1Cl | 15.4 | -16.4 | 5.1 | -21.6 | 6.6 | -19.6
N#CC(c1ccc(Cl)cc1)c1ccc2c(C(F)(F)F)cc(C(F)(F)F)nc2n1 (configuration not stated) | 78.7* | 51.6* | -74.5* | -32.4 | 88.7* | 67.2*
O=C1C2C3C=CC(C2C(=O)N1CCO)C1C(=O)N(CCO)C(=O)C31 (configuration not stated) | 11.5 | 0.1 | 10.4 | 12.7 | -14.4 | -11.3
O=C1CSC(c2ccc3c(c2)OCO3)N1c1ccc(Oc2ccccc2)cc1 (configuration not stated) | 14.4 | 12.4 | -97.0* | 26.3 | -1.7 | 3.7
COc1ccccc1CNC(=O)CCc1nnc2ccc(NCCCN3CCCC3=O)nn12 | 6.5 | 7.7 | -18.9 | 11.5 | 11.9 | 13.9
C=CCSC1=NC(=O)/C(=C/c2cccs2)S1 | 4.3 | 53.2* | -25.4 | -30.7 | -3.7 | 0.9
CC(=O)N(C)c1ccc(OCC(O)Cn2c3ccc(Cl)cc3c3cc(Cl)ccc32)cc1 (configuration not stated) | -3.0 | 61.3* | -12.9 | 27.5 | 23.8 | -6.3
CN(Cc1ccc(OCC(O)CN2CCCCC2)cc1)Cc1ccnc2ccccc12 (configuration not stated) | 15.2 | 11.3 | 1.8 | 14.4 | 86.6* | 0.7
CCCCn1cnc2c(c(-c3ccccc3)c(-c3ccccc3)n2Cc2ccco2)c1=N | x | -4.2 | -8.5 | 14.5 | -15.4 | 8.5
CNc1nc(N/N=C/c2cc3c(cc2[N+](=O)[O-])OCO3)nc(Nc2ccccc2)n1 | 36.5 | 86.5* | -3.6 | -28.4 | 5.1 | 2.1
O=C(Nc1cccc(Cl)c1)Nc1cccc(C(=O)O)c1 | 30.4 | -27.8 | -12.6 | -17.4 | 21.6 | 2.0
Cc1ccc(NC(=O)c2cccc(NC3=NC4CS(=O)(=O)CC4S3)c2)cc1 (configuration not stated) | x | -9.7 | 22.9 | -10.1 | 16.8 | -1.4
COc1ccc(S(=O)(=O)N(C)C[C@@H]2Oc3cc(Br)ccc3S(=O)(=O)N([C@H](C)CO)C[C@@H]2C)cc1 | x | 54.3* | 9.4 | -7.4 | 15.7 | -20.1
CC1CCN(Cc2c(C(=O)N/N=C/c3ccccc3O)nnn2-c2nonc2N)CC1 | 29.8 | 66.3* | 1.4 | 4.8 | 80.0 | 4.3
COC(=O)[C@H](C)NC(=O)Nc1cccc(Br)c1 | 2.2 | 17.3 | -2.9 | 15.6 | 4.3 | -6.1
COc1ccc(OCCn2c(=N)n(CCO)c3ccccc32)cc1 | 5.7 | 9.9 | -2.3 | 3.6 | 15.8 | -6.4
